Binding signal data for nine molecules are collected here from paper PMC12864922, “TDP-43 directly inhibits mRNA accumulation in neurites through modulation of mRNA stability”.

Whole data set: some 9,900 sequences, median “r (bound/input frequency ratio)” near 0.7, cut for the highest 2% near 6.5. The list comes from a sample in which the highest values are over-represented; it also holds similar and randomly drawn sequences.

The labels stand for the following.
B1: ENSMUSG00000031028.55|Tub (ssRNA)
RNA: GGGAGUUCUACAGUCCGACGAUCGCUUCGAUAUCCGCAUGCUAUGUGCCCCAAGGUCAACACACAUGCCCAGUCCUGGGUCAGUCCCCUGCUGCAGUGGUGUUAUCACACCGGAAAGCCUCUUCACCUGGAGGUACAGAGGGAGAGGAAGCACAAGCCUGGCUGCUGUGGCUCAGCCAUCCACUCAGCCUACGAGUCAGAGACAGUGGGUGUCCCGGGAAGCAGGGGUACAGUGAGUGUGUGUGUAUGUACAGGGCACUCAAGCUGUAUGUAGAAAAAGCUCUGGUGGUCAGCAGAAAGCACUCUCUUGCGGUCGCACUAGUGUGGAAUUCUCGGGUGUCAAGG
B2: ENSMUSG00000042529.483|Kcnj12 (ssRNA)
RNA: GGGAGUUCUACAGUCCGACGAUCGCUUCGAUAUCCGCAUGCUAUCUCUUUGAAUGCUACUGUGUUGAGAUGUGCGUCUCACUGGCCUCUGCCUGCCUCUCCCGCCUGCGGAGCACUUACACUUCCUGGGGCCCCUGCAGCUGGACCAUGUACAGGGCUCCCUGGGGCUUGUCCUCAGGGGCAGAGAAGGACAUGGUGGCAGCAGCACUGAGAACAGGAGCAUGGCCUCUCUCAGACCCCAGGGCAGUCAUUCAGUCUUUUCCAUGGACACUCCCCACCGCUCCACAUACUGCCUCCGCCUCAUCUCUUGCGGUCGCACUAGUGUGGAAUUCUCGGGUGUCAAGG
B3: ENSMUSG00000061578.627|Ksr2 (ssRNA)
RNA: GGGAGUUCUACAGUCCGACGAUCGCUUCGAUAUCCGCAUGCUAAGGGAGCAACCUAUAGGAAAUGCAAAGGCUUAGAGGGGACGGACAGCUCCCUGACCCUGGAUGGCCAGGAAUGGUGCUAGCUAGGGUGUGAGCCAAGCCCUUGAGGCUACUGUGAGUUAUGAGAUGUGUCCAACCCUCAGCCCACAGACUGCAUAUGCCCCAGGACAGCUGUGAAGGUGACCCAAUACAAAAUCGUAAACUAACUUAAAACCAUUAAGGGUUUUUGUUUUGUUGUUGUUUGCUGGCUUUUUGUUUUUUGGCUCUUGCGGUCGCACUAGUGUGGAAUUCUCGGGUGUCAAGG
B4: ENSMUSG00000042529.54|Kcnj12|94:101;234:238 (ssRNA)
RNA: GGGAGUUCUACAGUCCGACGAUCGCUUCGAUAUCCGCAUGCUAGCAAGGAGGUGACUUCUUGGGGUAGGGUUGCUCAGGAGUUAGGGACUCUGCUGGAGGCCUUAGGUGCAGGUCCCAGCCCCGGUGGGAGGAGGCACACAUACUACACUUCAUUGGUUUUUAACUUGGGCAAGACUGUUUACAAACAAAAACAAACAAACAAACAAUCAAAAAAAAAACCCACCCCACAAAACACAAGAAAACAUUAACAGGUGGUUCAAUUUUUAAAAUUCCUGCACACGGGACAGUUGGAAUUCUACUCACUCUUGCGGUCGCACUAGUGUGGAAUUCUCGGGUGUCAAGG
B5: ENSMUSG00000042529.244|Kcnj12|181:185 (ssRNA)
RNA: GGGAGUUCUACAGUCCGACGAUCGCUUCGAUAUCCGCAUGCUAAGAUAGGCUGGCUCCCAGGCACCUUGCUUCAGAUUCCAUGCUAAUUUCUAAUCUAGGAGAUUCCCCUAGGACCCGCUGCAGAGGCAUGGGCUCCUCUGUGGUCCUGGCCAGACCUCUGCCCCCAAAUCUCACUGACUGUUCUAGCCUUGGCCUUGGGGCCUAAGGGUGCAUUCAGCCUGGCACACCUUACCUGCCACUCACCUCUCUAUCUAGUUGUCGAGUCUAGGGAAGGGCAGAGGGUGGGUCCUGGCCACUGGGUGCUCUUGCGGUCGCACUAGUGUGGAAUUCUCGGGUGUCAAGG
B6: ENSMUSG00000031028.132|Tub|108:112;184:189 (ssRNA)
RNA: GGGAGUUCUACAGUCCGACGAUCGCUUCGAUAUCCGCAUGCUAGGGGAUGAUAGGAGUCAUCCAGUAGACUCCCUACAUCAGGGCUCUCAGCAGCCCCAGCACAACACCUAUGACACACACACAGGAUCUAGGUCACCAUUCAAGUAAUGCAUACCUUCAGGAAGAAUGUCCUCUCUGGGAAGACUCAGCUCCCAUUAUUGCCAGCAUGCCAUGAUCAGUGAGGGCACACACCCAUGCUUAGGGGGAUGGCGCAGGGUGAGGGGAGCAGAGGAUAUUUUAGGGCCACAAGAGCUCAGAGGUAGCUCUUGCGGUCGCACUAGUGUGGAAUUCUCGGGUGUCAAGG
B7: ENSMUSG00000032194.60|Kank2 (ssRNA)
RNA: GGGAGUUCUACAGUCCGACGAUCGCUUCGAUAUCCGCAUGCUAAGGGGGGGCAAGAAGAGAAAAUACUGUAUUCUUGAGUCAUUGUUAGGGGAUGGGAGGGGUCAGAAUUCAGUUGCUAAAUUUGAAUGUCACUGGAAUGUUACAGUGUCUAUUGUCUCCUCAUCUUUACAGCAGGUCUCCACAAAGCCUGCUCACCACCCUUUGUCACCUCAUUUCAUUGUCUAGUGUACAAUAGGGUCUUGUCCACUGCCCUCCACCUCCAGACUGUGUCUUCAGGGCCUGGGGUGUCUCUUGUGAUUGCUCUCUUGCGGUCGCACUAGUGUGGAAUUCUCGGGUGUCAAGG
B8: ENSMUSG00000061578.444|Ksr2 (ssRNA)
RNA: GGGAGUUCUACAGUCCGACGAUCGCUUCGAUAUCCGCAUGCUAAAUCCUUCAAGACAGAAGUUUCAGAGGGGAUAGUUCCUUCUAACCUUGUACUGGGACAUCAUCUAUGUCCCCAUCCCCAGAGCUGAAUUAGAGACACCAAGUAGCCUCUUGGGUUGUUUUGUGGGGUGUUCCCCUUGCUGGUCAAAGGAGUGGAAAGCCACCUUGCUGUAAAUGCUCUUGUUUUCUGUAGCAAUCUUGAACUCUUUUUUUUUUUUGUUCGUUUGUUUGUUUGUUUGUUUGUUUGUUUUUUCAAGACAGGGCUCUUGCGGUCGCACUAGUGUGGAAUUCUCGGGUGUCAAGG
B9: ENSMUSG00000058297.14|Spock2|167:171;175:188;197:208;222:228;237:246;252:260 (ssRNA)
RNA: GGGAGUUCUACAGUCCGACGAUCGCUUCGAUAUCCGCAUGCUAUGAUGGAGGCUACAUCUGGUAGAUAGCCCUCGACGGCCUCGGCAGGCCAGGGUGCCGACGGCCAGAAAGACAGGCCAGAAGAGACCUGGACAACAGCAGGCAACUUAGCAAAUGGAUCCGGAAGUCAGUGCGGAGGACCCUGGCUCCAGUGGGGGAGGACUGGGGACACACGCUACACACAUACACACAUAUGAGAACACACACAUACAUGUGAGAUGUGACACACACAUGUGAGAACACACAUACUGAGAACACACACACUCUUGCGGUCGCACUAGUGUGGAAUUCUCGGGUGUCAAGG

Chain of TDP-43 (Q13148 whole entry): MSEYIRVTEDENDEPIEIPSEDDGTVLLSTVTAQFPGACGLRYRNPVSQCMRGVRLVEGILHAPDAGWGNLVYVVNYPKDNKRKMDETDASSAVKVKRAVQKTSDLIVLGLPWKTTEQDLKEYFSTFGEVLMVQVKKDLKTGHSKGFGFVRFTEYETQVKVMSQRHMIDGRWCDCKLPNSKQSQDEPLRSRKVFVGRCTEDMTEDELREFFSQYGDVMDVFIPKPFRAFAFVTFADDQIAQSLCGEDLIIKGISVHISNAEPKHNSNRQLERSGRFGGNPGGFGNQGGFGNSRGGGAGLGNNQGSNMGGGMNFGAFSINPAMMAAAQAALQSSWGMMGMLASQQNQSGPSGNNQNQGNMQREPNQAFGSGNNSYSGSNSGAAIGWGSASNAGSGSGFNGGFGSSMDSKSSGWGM

The assay addresses TDP-43 (Homo sapiens, UniProt Q13148 1-414). Put plainly: RNA Bind-n-Seq with designed 260-mer pool; 25 mM Tris-HCl, 150 mM KCl, 3 mM MgCl2, BSA (printed 500 mg/mL), 20 units/mL SUPERase IN; pH not stated; 500 nM RNA pool, 1 h, 4 C; TDP-43 5, 50, 500 nM; high values mean tight binding. The following applies: protein: recombinant; tags: SBP (GST cleaved off with PreScission; pGEX-GST-SBP). The gist of the method:
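In 25 mM Tris-HCl, 150 mM KCl, 3 mM MgCl2, BSA and SUPERase IN, 500 nM of an in vitro-transcribed 260-nt 3′ UTR oligo pool was incubated for 1 h at 4 °C with SBP-tagged TDP-43 (5, 50 or 500 nM) captured on streptavidin beads. RNA remaining after washes was biotin-eluted, reverse transcribed, PCR-amplified and sequenced. Binding, R, is the bound-sample abundance of each oligo, normalized to mapped reads, divided by its abundance in input. Each duplicate used a separate, independent protein batch.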
Consider B1, for which the binding signal is 0.773 R (bound/input frequency ratio).
Consider B2, for which the binding signal is 0.21 R (bound/input frequency ratio).
In the case of B3 it was 0.542 R (bound/input frequency ratio); in that of B4, 0.46 R (bound/input frequency ratio); in that of B5, 1.24 R (bound/input frequency ratio).
In the case of B6, the binding signal was 0.891 R (bound/input frequency ratio).
Take B7: the binding signal was 2.47 R (bound/input frequency ratio).
With B8, the binding signal was 2.36 R (bound/input frequency ratio).
As for B9, the binding signal was 1.95 R (bound/input frequency ratio).
